Screens: PubChem, Broad Institute
Shown is part of a subset that was picked to be rich in hits.
T_cruzi_growth-1 – T. cruzi intracellular proliferation inhibitors, primary screen, cell-based, beta-gal Tulahuen parasites, NIH3T3 host, luminescence. T. cruzi beta-gal in NIH3T3, GalScreen luminescence, 90 h. inhibition, % at 8.34 µM. 5.9% of 77,000 active;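 active = mean inhibition above about 93%, with at least 55% of replicates each passing it, limit read from the data, passing the limit was not always enough; inconclusive = only one of those two conditions holds; inactive = neither condition holds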
C_diff_HTS – C. difficile growth inhibitors, primary screen, HTS. Clostridium difficile clinical isolate growth, OD600, 24 h; active compounds read low. growth activity, negative = inhibition, % at 16 µg/mL (by protocol). 0.25% of 86,000 active;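 active = mean growth activity at or below -80% and every replicate also at or below -80%; inconclusive = mean at or below -80% but some replicate above -80%; inactive = mean growth activity above -80%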;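 note: 0% = DMSO wells and -100% = levofloxacin 16 µg/mL wells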
T_cruzi_growth-2 – T. cruzi intracellular proliferation inhibitors, confirmation, cell-based, NIH3T3 host, beta-gal parasite, luminescence, cherry-pick | shares compounds with T_cruzi_growth-1 | T. cruzi beta-gal in NIH3T3, GalScreen luminescence, 90 h | inhibition, % at 8.35 µM | 72% of 5,600 active | AID 651739, 2012;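 active = mean replicate inhibition above about 95% and at least 55% of replicates individually reaching it, limit read from the data; inconclusive = only one of the two criteria is met; inactive = neither criterion is met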
T_cruzi_growth-3 – inhibitors of intracellular T. cruzi replication, confirmation, NIH3T3 host cells, beta-gal parasites, cherry-pick, set 2; shares compounds with T_cruzi_growth-1; T. cruzi beta-gal in NIH3T3, GalScreen luminescence, 90 h; inhibition, % at 2.09 µM; 21% of 5,600 active; AID 651740, 2012;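 active = mean inhibition above about 95%, with at least 55% of replicates also reaching it, limit read from the data; inconclusive = meets just one of the two conditions; inactive = meets neither condition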;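 note: plate controls were neutral control median for no effect and positive control median for full effect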
NIH3T3_tox – cytotoxicity in mouse NIH/3T3 fibroblasts, confirmation, cytotoxicity control for T. cruzi proliferation inhibitor project, cell-based, cherry-pick, single point; shares compounds with T_cruzi_growth-1; cytotoxicity (signal decrease), % at 8.35 µM; NIH/3T3 viability, CellTiter-Glo ATP luminescence, 90 h; 14% of 5,600 active;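 active = mean signal decrease across replicates above about 35% based on untreated-well scatter, with enough replicates individually passing, limit read from the data; inconclusive = no rule stated though some were filed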;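 note: 0% = median of neutral control wells and 100% = median of positive control wells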
NIH3T3_tox_2 – NIH/3T3 fibroblast cytotoxicity, confirmation, cytotoxicity control, cell-based, cherry-pick, single point, set 2 | shares compounds with T_cruzi_growth-1 | NIH/3T3 viability, CellTiter-Glo ATP luminescence, 90 h | inhibition, % at 24.9 µM | 56% of 5,600 active;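 active = mean loss of cell viability signal at or above a set limit, and enough replicates individually reaching it; inconclusive = meets only the mean limit or only the replicate share; inactive = meets neither condition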;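 note: 0% = median of neutral control wells and 100% = median of positive control wells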
Numbers without * were called inactive; ? = inconclusive; / = no result given; ! = not confirmed by another sample.

SMILES T_cruzi_growth-1 C_diff_HTS T_cruzi_growth-2 T_cruzi_growth-3 NIH3T3_tox NIH3T3_tox_2
COc1ccc(NC(=O)Nc2ccc3c(c2)C(=O)N([C@H](C)CO)C[C@@H](C)[C@@H](CN(C)S(=O)(=O)c2ccc(Cl)cc2)OCCCC[C@@H](C)O3)cc1 / -8.7 / / / /
C[C@@H]1CN([C@@H](C)CO)C(=O)c2cc(NC(=O)Nc3cccc4ccccc34)ccc2O[C@@H](C)CCCCO[C@@H]1CN(C)Cc1ccc2c(c1)OCO2 102.3* / 110.4* 74.9 13.5 23.3
Cc1cc(C(=O)Nc2cccc3c2O[C@@H](CN(C)Cc2ccc(C(=O)Nc4ccccc4N)cc2)[C@@H](C)CN([C@@H](C)CO)C3=O)n(C)n1 101.1* -5.3 101.7* 74.0 -3.7 28.3
C[C@H](O)C#Cc1ccc([C@H]2[C@@H](CO)N3CCCCN(S(=O)(=O)Cc4ccccc4)C[C@H]23)cc1 37.2 9.2 / / / /
CCCNC(=O)N(C)C[C@@H]1Oc2cc(-c3ccncc3)ccc2S(=O)(=O)N([C@@H](C)CO)C[C@@H]1C 30.2 -1.7 / / / /
CCCC#Cc1ccc([C@H]2[C@H](CO)N3CCCCN(Cc4cncnc4)C[C@@H]23)cc1 55.2 0.1 / / / /
OC[C@@H]1[C@H](c2ccc(-c3ccc(F)cc3)cc2)[C@@H]2CN(Cc3ccncc3)CCCCN12 97.8* 2.6 105.5* 45.2 36.9* 103.5*
C/C=C/c1ccccc1[C@H]1[C@@H](CO)N(C(=O)Nc2ccc(OC)cc2)[C@H]1C#N / -10.1 / / / /
COc1ccc(NC(=O)N(C)C[C@H]2OCCCC[C@@H](C)Oc3ccc(NC(=O)Nc4ccc(C(F)(F)F)cc4)cc3C(=O)N([C@H](C)CO)C[C@@H]2C)cc1 108.4* 0.9 111.2* 106.0* -1.9 25.6*
COc1ccccc1CN1C[C@@H](C)[C@H](OC)CN(C)C(=O)c2cc(NC(=O)Nc3ccccc3OC)ccc2OC[C@H]1C 20.3 / / / / /
CC(C)CC#Cc1ccc2c(c1)O[C@H](CN(C)C(=O)c1cccnc1)[C@@H](C)CN([C@@H](C)CO)S2(=O)=O 75.9 7.0 / / / /
O=C(C[C@@H]1CC[C@H](NS(=O)(=O)c2ccccc2)[C@H](CO)O1)NCc1ccccc1F 38.5 -6.8 / / / /
CC(C)NC(=O)Nc1ccc2c(c1)C(=O)N([C@@H](C)CO)C[C@@H](C)[C@H](CN(C)Cc1ccccc1)OCCCC[C@H](C)O2 102.0*! 2.1 63.8 -3.3 -18.0 12.4
CCS(=O)(=O)N1CCCCN2[C@H](CO)[C@H](c3ccc(-c4ccc(C#N)cc4)cc3)[C@H]2C1 113.8* -2.2 96.4* 52.5 5.1 52.1*
CN1C[C@H]2[C@@H](c3ccccc31)[C@H](CO)N2C(=O)C1CC1 20.8 -2.4 / / / /
CC(C)CC#Cc1ccc2c(c1)O[C@H](CN(C)Cc1ccccc1)[C@H](C)CN([C@@H](C)CO)S2(=O)=O 122.3* 18.0 93.2 110.8* 20.6 106.7*
CO[C@@H]1CN(C)C(=O)c2ccc(NS(=O)(=O)c3cn(C)cn3)cc2OC[C@@H](C)N(C)C[C@@H]1C 3.7 / / / / /
C[C@H](CO)N1C[C@H](C)[C@@H](CN(C)C(=O)C2CCC2)Oc2cc(C#CCN(C)C)ccc2S1(=O)=O 105.6* 0.3 98.9* 92.9 19.4 7.6
CS(=O)(=O)N1[C@H](C#N)[C@H](c2ccc(C#Cc3cccc(F)c3)cc2)[C@H]1CO ? -6.9 ? 83.4 -0.5 32.0*
CC(C)NC(=O)Nc1ccc2c(c1)C(=O)N([C@H](C)CO)C[C@@H](C)[C@H](CN(C)S(=O)(=O)c1ccc(Cl)cc1)OCCCC[C@@H](C)O2 72.5 9.5 / / / /
CO[C@@H]1CN(C)C(=O)c2ccc(NC(=O)c3cc(C)on3)cc2OC[C@@H](C)N(C(=O)C2CC2)C[C@@H]1C / -1.6 / / / /
C[C@@H]1CN([C@@H](C)CO)S(=O)(=O)c2ccc(C3=CCCC3)cc2O[C@@H]1CN(C)C(=O)C1CCOCC1 65.2 -2.7 / / / /
C[C@H]1CN([C@@H](C)CO)C(=O)c2cc(C#Cc3cccc(F)c3)cnc2O[C@H]1CN(C)C(=O)C1CCC1 -226.6 4.0 / / / /
C[C@H](CO)N1C[C@H](C)[C@@H](CN(C)Cc2ccc(Cl)c(Cl)c2)Oc2ccc(NC(=O)NC3CCCCC3)cc2C1=O 7.2 4.0 / / / /
